Legend:
Assay in all cases: DAPPL (digital affinity profiling via proximity ligation, sequencing); 10 mM Tris-HCl pH 7.5, 50 mM NaCl, 1 mM DTT, 4% glycerol, room temperature, 30 min; GST-TFs on glutathione beads, 16-mer random dsDNA library, 0.1% formaldehyde crosslink after washing; high values mean tight binding
Conditions in all cases: protein: recombinant; tags: N-terminal GST; dsDNA, one strand shown
FLI1 = molecular target: T1, FLI1 (Homo sapiens, UniProt Q01543 1-452)
T1 sequence: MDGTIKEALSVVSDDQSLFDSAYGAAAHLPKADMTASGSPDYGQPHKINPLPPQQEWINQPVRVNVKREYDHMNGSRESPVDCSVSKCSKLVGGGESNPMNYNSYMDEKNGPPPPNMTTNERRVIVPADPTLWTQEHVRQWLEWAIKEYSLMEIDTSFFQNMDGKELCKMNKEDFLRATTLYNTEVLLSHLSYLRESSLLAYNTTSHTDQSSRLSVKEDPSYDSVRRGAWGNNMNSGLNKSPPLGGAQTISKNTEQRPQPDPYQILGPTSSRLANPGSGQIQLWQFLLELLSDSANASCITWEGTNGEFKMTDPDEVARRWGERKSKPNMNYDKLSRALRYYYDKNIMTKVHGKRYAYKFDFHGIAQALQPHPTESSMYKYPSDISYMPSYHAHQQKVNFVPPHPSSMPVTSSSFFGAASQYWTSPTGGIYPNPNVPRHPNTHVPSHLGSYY
Summary of the method: (§1)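 Binding signal is given per hexamer as its read frequency for a factor divided by its frequency in the tag-only sample. GST-fused human transcription factors were expressed in yeast, captured on glutathione beads, barcoded with DNA and pooled with that sample, then incubated with 200 nmole of a 16-mer random double-stranded DNA library in Tris/NaCl/DTT/glycerol buffer for 30 min at room temperature. The pools were then washed, crosslinked, proximity-ligated, amplified by PCR and sequenced on an Illumina NextSeq500.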

ELK1 = molecular target: T2, ELK1 (Homo sapiens, UniProt P19419 1-428)
T2 sequence: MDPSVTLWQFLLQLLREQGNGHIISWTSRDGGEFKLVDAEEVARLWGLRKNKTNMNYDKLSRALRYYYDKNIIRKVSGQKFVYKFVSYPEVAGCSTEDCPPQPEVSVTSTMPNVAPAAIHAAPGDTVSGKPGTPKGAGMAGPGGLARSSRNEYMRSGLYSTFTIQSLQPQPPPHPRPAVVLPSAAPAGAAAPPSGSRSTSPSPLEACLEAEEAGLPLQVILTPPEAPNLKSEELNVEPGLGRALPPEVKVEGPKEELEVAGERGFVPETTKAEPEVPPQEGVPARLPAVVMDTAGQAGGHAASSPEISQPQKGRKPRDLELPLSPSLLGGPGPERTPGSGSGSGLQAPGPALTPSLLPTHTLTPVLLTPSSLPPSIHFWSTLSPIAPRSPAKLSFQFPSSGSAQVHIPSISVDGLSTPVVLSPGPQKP
Summary of the method: as §1

GABPA = molecular target: T3, GABPA (Homo sapiens, UniProt Q06546 1-454)
T3 sequence: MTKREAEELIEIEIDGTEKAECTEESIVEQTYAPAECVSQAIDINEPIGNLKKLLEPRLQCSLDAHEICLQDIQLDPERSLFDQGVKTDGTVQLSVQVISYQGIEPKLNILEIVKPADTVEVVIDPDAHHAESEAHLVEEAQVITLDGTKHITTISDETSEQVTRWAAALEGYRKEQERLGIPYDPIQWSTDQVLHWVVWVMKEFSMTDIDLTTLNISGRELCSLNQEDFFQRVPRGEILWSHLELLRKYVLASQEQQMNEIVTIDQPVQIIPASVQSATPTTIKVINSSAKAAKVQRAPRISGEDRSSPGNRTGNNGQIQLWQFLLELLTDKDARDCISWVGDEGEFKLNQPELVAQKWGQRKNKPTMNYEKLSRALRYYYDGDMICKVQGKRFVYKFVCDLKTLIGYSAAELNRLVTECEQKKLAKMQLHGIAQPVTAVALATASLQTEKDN
Summary of the method: as §1

ERG = molecular target: T4, ERG (Homo sapiens, UniProt P11308 1-479)
T4 sequence: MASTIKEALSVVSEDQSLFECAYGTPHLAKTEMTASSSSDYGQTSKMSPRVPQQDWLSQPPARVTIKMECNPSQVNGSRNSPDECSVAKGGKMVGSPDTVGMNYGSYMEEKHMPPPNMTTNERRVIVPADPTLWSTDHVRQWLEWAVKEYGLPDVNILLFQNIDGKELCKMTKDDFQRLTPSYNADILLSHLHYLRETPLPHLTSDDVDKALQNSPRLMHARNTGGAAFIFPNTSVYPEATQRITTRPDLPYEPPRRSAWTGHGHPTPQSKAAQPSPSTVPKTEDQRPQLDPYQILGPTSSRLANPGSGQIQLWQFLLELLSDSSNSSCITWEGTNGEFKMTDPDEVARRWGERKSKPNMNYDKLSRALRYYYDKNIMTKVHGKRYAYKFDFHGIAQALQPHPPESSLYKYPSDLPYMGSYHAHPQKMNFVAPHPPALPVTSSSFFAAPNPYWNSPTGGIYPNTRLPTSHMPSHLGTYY
Summary of the method: as §1

ELF1 = ELF1 (Homo sapiens, UniProt P32519 1-619)
Chain of ELF1 (P32519 whole entry): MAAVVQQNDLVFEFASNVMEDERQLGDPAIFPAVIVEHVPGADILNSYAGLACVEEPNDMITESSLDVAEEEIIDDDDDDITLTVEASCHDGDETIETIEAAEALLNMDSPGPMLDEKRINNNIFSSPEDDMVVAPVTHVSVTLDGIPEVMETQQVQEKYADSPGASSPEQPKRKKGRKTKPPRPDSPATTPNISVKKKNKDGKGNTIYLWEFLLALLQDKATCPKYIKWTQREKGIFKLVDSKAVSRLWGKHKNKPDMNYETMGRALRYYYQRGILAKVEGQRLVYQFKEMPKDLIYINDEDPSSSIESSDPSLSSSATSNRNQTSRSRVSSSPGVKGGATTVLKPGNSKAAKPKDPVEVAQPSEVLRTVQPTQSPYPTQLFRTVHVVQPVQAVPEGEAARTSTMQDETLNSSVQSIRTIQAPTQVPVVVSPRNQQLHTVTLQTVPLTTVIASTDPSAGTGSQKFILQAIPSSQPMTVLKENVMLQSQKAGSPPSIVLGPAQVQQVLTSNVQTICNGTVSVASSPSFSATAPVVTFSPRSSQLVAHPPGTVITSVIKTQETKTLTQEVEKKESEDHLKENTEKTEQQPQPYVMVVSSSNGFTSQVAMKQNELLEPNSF
Summary of the method: as §1

EHF = molecular target: T5, EHF (Homo sapiens, UniProt Q9NZC4 1-300)
T5 sequence: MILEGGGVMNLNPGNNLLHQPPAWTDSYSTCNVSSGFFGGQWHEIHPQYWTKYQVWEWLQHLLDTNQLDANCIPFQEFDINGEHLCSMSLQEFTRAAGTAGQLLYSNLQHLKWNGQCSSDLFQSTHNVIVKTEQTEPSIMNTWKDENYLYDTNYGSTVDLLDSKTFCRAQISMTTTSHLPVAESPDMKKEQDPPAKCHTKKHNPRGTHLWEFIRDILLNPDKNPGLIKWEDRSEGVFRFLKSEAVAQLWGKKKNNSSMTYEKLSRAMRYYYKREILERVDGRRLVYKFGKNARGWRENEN
Summary of the method: as §1

SPI1 = SPI1 (Homo sapiens, UniProt P17947 1-270)
Summary of the method: as §1

SPIB = SPIB (Homo sapiens, UniProt Q01892 1-262)
Chain of SPIB (Q01892 whole entry): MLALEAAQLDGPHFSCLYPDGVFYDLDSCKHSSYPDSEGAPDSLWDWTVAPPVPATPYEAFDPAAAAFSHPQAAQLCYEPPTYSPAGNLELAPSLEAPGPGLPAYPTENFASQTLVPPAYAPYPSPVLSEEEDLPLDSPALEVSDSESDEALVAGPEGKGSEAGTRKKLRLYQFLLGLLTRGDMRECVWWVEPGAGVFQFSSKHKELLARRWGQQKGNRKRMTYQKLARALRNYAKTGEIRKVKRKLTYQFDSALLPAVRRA
Summary of the method: as §1

ELK3 = molecular target: T6, ELK3 (Homo sapiens, UniProt P41970 1-407)
T6 sequence: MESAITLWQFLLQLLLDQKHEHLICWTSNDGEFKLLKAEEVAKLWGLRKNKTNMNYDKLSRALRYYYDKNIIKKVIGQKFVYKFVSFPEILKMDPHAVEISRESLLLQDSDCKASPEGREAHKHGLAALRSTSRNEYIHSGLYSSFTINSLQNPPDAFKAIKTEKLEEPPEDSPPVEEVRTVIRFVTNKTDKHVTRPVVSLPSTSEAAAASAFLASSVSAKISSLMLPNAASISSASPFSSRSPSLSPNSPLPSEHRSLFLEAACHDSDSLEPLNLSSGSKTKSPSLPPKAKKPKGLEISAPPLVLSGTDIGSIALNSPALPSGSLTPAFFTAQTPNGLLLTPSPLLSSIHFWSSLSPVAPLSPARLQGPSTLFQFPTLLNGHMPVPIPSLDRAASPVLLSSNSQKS
Summary of the method: as §1

**Q.** TAAAAC was tested. Which binding signal (FLI1) did it give?
**A.** 1.17 fold enrichment (6-mer frequency, TF over GST control)

**Q.** And the binding signal (ELK1)?
**A.** 1.18 fold enrichment (6-mer frequency, TF over GST control)

**Q.** What about the binding signal (GABPA) of the same sequence?
**A.** 1.14 fold enrichment (6-mer frequency, TF over GST control)

**Q.** What about the binding signal (ERG) of the same sequence?
**A.** 1.18 fold enrichment (6-mer frequency, TF over GST control)

**Q.** What about the binding signal (ELF1) of the same sequence?
**A.** 1.24 fold enrichment (6-mer frequency, TF over GST control)

**Q.** What about the binding signal (EHF) of the same sequence?
**A.** 1.11 fold enrichment (6-mer frequency, TF over GST control)

**Q.** And the binding signal (SPI1)?
**A.** 1.2 fold enrichment (6-mer frequency, TF over GST control)

**Q.** What about the binding signal (SPIB) of the same sequence?
**A.** 1.17 fold enrichment (6-mer frequency, TF over GST control)

**Q.** What about the binding signal (ELK3) of the same sequence?
**A.** 1.19 fold enrichment (6-mer frequency, TF over GST control)

Reference: publication PMC7862700, “An all-to-all approach to the identification of sequence-specific readers for epigenetic DNA modifications on cytosine”
